“And” between values parts separate entries of the source, which are not always exact repeats. Equal values may be shown once. The campaign covered roughly 5,500 compounds. About 2,000 (36%) were called active. Not shown: some 18% with an inconclusive outcome. Cut-off read from the data, not from the text of the source: active = normalized growth mostly below about 0.91 (no sharp cut-off); inconclusive = no clear call, values can overlap the other calls; inactive = mostly above about 0.92. This is one part of the list.
Assay: chemical genetic growth profiling, strain panel (AID 1159580);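 note: tested at 20 µM; growth read once vehicle control cultures reached saturation at 30 °C; 1 = growth at the plate median or of vehicle wells; lower values mean less growth of the strain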
Details: S. cerevisiae deletion strains, growth OD

Measured: normalized growth

CC(C)Cn1c(=O)n(C)c(=O)c2[nH]cnc21
inactive: locus YAL013W, strain DEP1, stronger effect = lower value 0.999 | locus YAL021C, strain ccr4, stronger effect = lower value 1.03 and 0.994 | locus YAL026C, strain drs2, stronger effect = lower value 1 and 1.03 | locus YAL030W, strain snc1, stronger effect = lower value 0.99 and 1 | locus YAL040C, strain CLN3, stronger effect = lower value 0.982 | locus YBL061C, strain skt5, stronger effect = lower value 0.992 and 1.02 | locus YBR009C, strain hhf1, stronger effect = lower value 1.01 and 0.995 | locus YBR021W, strain FUR4, stronger effect = lower value 0.966 | locus YBR023C, strain chs3, stronger effect = lower value 1 and 1.01 | locus YBR171W, strain sec66, stronger effect = lower value 0.998 and 1.03 | locus YBR229C, strain ROT2, stronger effect = lower value 0.982 | locus YBR231C, strain swc5, stronger effect = lower value 0.989 and 1.01 | locus YBR279W, strain paf1, stronger effect = lower value 0.996 and 1 | locus YCL011C, strain gbp2, stronger effect = lower value 1.01 and 1 | locus YCL016C, strain dcc1, stronger effect = lower value 0.984 and 0.981 | locus YCL029C, strain bik1, stronger effect = lower value 0.984 | locus YCL061C, strain MRC1 (second series), stronger effect = lower value 0.984 | locus YCL061C, strain MRC1, stronger effect = lower value 1 | locus YCL069W, strain vba3, stronger effect = lower value 1 | locus YCR088W, strain abp1, stronger effect = lower value 1 and 1.01 | locus YDL005C, strain med2, stronger effect = lower value 1 and 1.01 | locus YDL035C, strain GPR1, stronger effect = lower value 1.01 | locus YDL040C, strain nat1, stronger effect = lower value 0.988 and 1.01 | locus YDL074C, strain BRE1, stronger effect = lower value 1.03 | locus YDL101C, strain DUN1, stronger effect = lower value 0.984 | locus YDL134C, strain PPH21, stronger effect = lower value 0.991 | locus YDL185W, strain tfp1, stronger effect = lower value 0.988 | locus YDL192W, strain arf1, stronger effect = lower value 0.996 | locus YDR001C, strain nth1, stronger effect = lower value 1 and 1.01 | locus YDR069C, strain doa4, stronger effect = lower value 0.987 and 1.02 | locus YDR101C, strain arx1, stronger effect = lower value 0.989 | locus YDR137W, strain rgp1, stronger effect = lower value 0.976 and 0.984 | locus YDR150W, strain NUM1, stronger effect = lower value 0.998 and 0.994 | locus YDR159W, strain sac3, stronger effect = lower value 0.965 and 1.04 | locus YDR162C, strain NBP2, stronger effect = lower value 1.03 | locus YDR195W, strain ref2 0.969 and 0.994 | locus YDR297W, strain sur2, stronger effect = lower value 0.987 and 1 | locus YDR318W, strain mcm21, stronger effect = lower value 0.974 | locus YDR334W, strain swr1, stronger effect = lower value 1.04 and 1.03 | locus YDR335W, strain msn5, stronger effect = lower value 1.01 | locus YDR363W, strain ESC2, stronger effect = lower value 0.991 | locus YDR388W, stronger effect = lower value 0.985 | locus YDR392W, strain spt3, stronger effect = lower value 1 and 0.935 | locus YDR502C, strain sam2, stronger effect = lower value 0.997 | locus YEL003W, strain gim4, stronger effect = lower value 1.02 | locus YEL037C, strain rad23, stronger effect = lower value 1.02 and 1.01 | locus YEL061C, strain CIN8 (second series), stronger effect = lower value 1.03 and 1 | locus YEL061C, strain CIN8, stronger effect = lower value 0.995 | locus YER002W, strain NOP16, stronger effect = lower value 0.994 | locus YER015W, strain faa2, stronger effect = lower value 1.01 and 1 | locus YER016W, strain bim1, stronger effect = lower value 0.987 and 1.01 | locus YER110C, stronger effect = lower value 0.977 | locus YER111C, strain swi4, stronger effect = lower value 0.977 and 1.02 | locus YER155C, strain BEM2 (second series), stronger effect = lower value 1.01 | locus YER155C, strain BEM2, stronger effect = lower value 0.984 | locus YER167W, strain BCK2, stronger effect = lower value 0.964 | locus YFR010W, strain ubp6, stronger effect = lower value 1.01 and 1.03 | locus YGL078C, strain dbp3, stronger effect = lower value 0.992 | locus YGL086W, strain mad1, stronger effect = lower value 0.951 | locus YGL167C, strain pmr1, stronger effect = lower value 0.995 and 1.01 | locus YGL173C, strain kem1, stronger effect = lower value 1 and 1.02 | locus YGL227W, strain vid30, stronger effect = lower value 0.973 and 1.01 | locus YGL240W, strain doc1, stronger effect = lower value 1.02 and 1.03 | locus YGL248W, strain PDE1, stronger effect = lower value 0.984 | locus YGL253W, strain hxk2, stronger effect = lower value 1.01 and 1.04 | locus YGR078C, strain PAC10, stronger effect = lower value 1.03 | locus YGR135W, strain pre9, stronger effect = lower value 0.998 | locus YGR229C, strain SMI1, stronger effect = lower value 1 | locus YGR252W, strain gcn5, stronger effect = lower value 0.955 | locus YHR013C, strain ard1, stronger effect = lower value 0.972 and 0.993 | locus YHR027C, strain rpn1, stronger effect = lower value 0.994 and 1.01 | locus YHR030C, strain SLT2, stronger effect = lower value 0.99 and 0.987 and 0.97 | locus YHR079C, strain IRE1 (second series), stronger effect = lower value 0.996 | locus YHR079C, strain IRE1, stronger effect = lower value 0.99 and 0.969 | locus YHR094C, strain hxt1, stronger effect = lower value 0.985 | locus YHR129C, strain ARP1, stronger effect = lower value 0.99 | locus YHR142W, strain chs7, stronger effect = lower value 0.983 and 1 | locus YHR200W, strain rpn10, stronger effect = lower value 0.982 | locus YIL066C, strain RNR3, stronger effect = lower value 0.965 | locus YIL073C, strain SPO22, stronger effect = lower value 0.944 | locus YIL125W, strain kgd1, stronger effect = lower value 0.996 | locus YIR030C, strain dcg1, stronger effect = lower value 0.987 | locus YJL092W, strain hpr5, stronger effect = lower value 1.01 and 1 | locus YJL095W, strain BCK1 (second series), stronger effect = lower value 0.991 and 1.01 | locus YJL095W, strain BCK1, stronger effect = lower value 0.992 and 1.01 and 0.971 | locus YJL115W, strain asf1, stronger effect = lower value 1.01 | locus YJL129C, strain trk1, stronger effect = lower value 0.974 and 1 | locus YJL134W, strain LCB3, stronger effect = lower value 0.984 | locus YJL154C, strain vps35, stronger effect = lower value 1.01 | locus YJL164C, strain tpk1, stronger effect = lower value 1 and 0.973 | locus YJL166W, strain qcr8, stronger effect = lower value 1.02 and 1.01 | locus YJL168C, strain set2, stronger effect = lower value 0.995 | locus YJL187C, strain SWE1 (second series), stronger effect = lower value 0.998 | locus YJL187C, strain SWE1, stronger effect = lower value 1 and 0.99 | locus YJR043C, strain POL32, stronger effect = lower value 0.983 | locus YJR066W, strain TOR1, stronger effect = lower value 0.923 and 0.916

Reference: PubChem BioAssay AID1159580 (chemical genetic matrix, 2015)
